Assay results from PubChem BioAssay.

Assay: JC-1 mitochondrial signal, unstimulated HepG2 cells – cell-based, JC-1 fluorescence, 24 h, 100 nL compound, profiling panel (AID 1167); note: test concentration not given here
Conditions: HepG2 mitochondrial potential, higher = more signal

**Q.** With CN1CCC(CCCO)=CC1c1ccc(CN2CCCC2)cc1 (stereo unspecified) as the molecule, how does the z-score read?
**A.** 0.217

**Q.** With C=C[C@H](C)[C@@H](O)c1ccc(O)c2ccccc12 as the molecule, how does the z-score read?
**A.** -1.98

**Q.** Which z-score does the source give for COCCOC(=O)N1C(=O)[C@@]2(c3cc(C#CC4=CCCCC4)ccc31)[C@H](C(=O)N1CCc3cc(OC)c(OC)cc3C1)[C@H]1C(=O)O[C@H](c3ccccc3)[C@H](c3ccccc3)N1[C@@H]2c1ccccc1OCCO here?
**A.** 0.0701

**Q.** For COC(=O)C1=CC(CCCO)=CC(C2CC2)N(Cc2sc3ccccc3c2Cl)C=C1C(=O)OC (stereo unspecified), which z-score is on record?
**A.** 0.00468

**Q.** For NC(=O)NCC#Cc1ccc2c(c1)[C@]1(C(=O)N2)[C@H](C(=O)N2CCCCCCC2)[C@H]2C(=O)O[C@H](c3ccccc3)[C@H](c3ccccc3)N2[C@@H]1c1ccc(OCCO)cc1, which z-score is on record?
**A.** -1.79

**Q.** Which z-score does the source give for COc1ccccc1CN1C(=O)c2ccccc2[C@@H](C(=O)NCCN2CCOCC2)[C@@H]1c1ccc(CO)cc1 here?
**A.** 2.15

**Q.** With O=c1cccc(C=Cc2ccccc2)o1 as the molecule, how does the z-score read?
**A.** 0.053

**Q.** Which z-score does the source give for C=C[C@@H](COC(C)=O)N(Cc1ccc([N+](=O)[O-])cc1)S(=O)(=O)c1ccc(Br)cc1 here?
**A.** 0.64

**Q.** Which z-score does the source give for CC(C)C(=C=CC[C@@H](O)c1ccccc1OCCO)C[C@@H](O)c1ccccn1 here?
**A.** -0.687

**Q.** With CCCCC=C[C@@H](NC(=O)c1ccc(C(=O)OC)cc1)c1ccccc1 as the molecule, how does the z-score read?
**A.** -1.33

**Q.** For O=c1oc(-c2ccccc2)nc2cc(Br)ccc12, which z-score is on record?
**A.** -0.773

**Q.** Which z-score does the source give for C=CC(COC(C)=O)NS(=O)(=O)c1ccc(Br)cc1 (stereo unspecified) here?
**A.** -0.642

**Q.** For CS(=O)(=O)CCOC(=O)C1=CC(CCCO)=CC(c2cccs2)N(Cc2cc3c(cc2Br)OCO3)C=C1C(=O)OCCS(C)(=O)=O (stereo unspecified), which z-score is on record?
**A.** 1.09

**Q.** Which z-score does the source give for CCC[C@@H]1C=C(C(=O)O)[C@H](c2ccc(C)cc2)N1S(=O)(=O)c1ccc(C)cc1 here?
**A.** -0.584

**Q.** With CC(C)NC(=O)[C@@H]1c2ccccc2C(=O)N(Cc2ccccc2)[C@H]1c1ccc(CO)cc1 as the molecule, how does the z-score read?
**A.** 0.681

**Q.** For Cc1ccc(S[C@]2(C(=O)NCc3ccccc3)CC(=O)N(Cc3ccccc3)[C@@H]2c2ccc(CO)cc2)cc1, which z-score is on record?
**A.** -0.452

**Q.** For COC(=O)c1ccc(C(O)C2C=CC3C(=O)N(C)C(=O)C3N2NC(=O)OC(C)(C)C)o1 (stereo unspecified), which z-score is on record?
**A.** -1.28

**Q.** Which z-score does the source give for COc1ccc(C(=O)Nc2cccc(CN3C(=O)[C@]4(O[C@H](CC(=O)N5CCC[C@H]5CO)[C@@H]([Si](C)(C)c5ccc(OC)cc5)[C@@H]4C)c4ccccc43)c2)cc1 here?
**A.** -1.73

**Q.** With CC(C)Cc1ccc(CN2CC[C@@H](NS(=O)(=O)c3ccccc3)C2)cc1 as the molecule, how does the z-score read?
**A.** -1.13

**Q.** With C=CCC(OC(C)=O)[C@@H]1[C@@H](N(Cc2cccc3ccccc23)C(=O)c2cccc3ccccc23)c2cc(OCCCO)ccc2N1C(=O)c1ccc2ccccc2n1 (stereo partly specified) as the molecule, how does the z-score read?
**A.** 0.978

**Q.** For COCCOC(=O)N1C(=O)[C@@]2(c3cc(C#CCNC(N)=O)ccc31)[C@H](c1ccc(OCCO)cc1)N1[C@H](c3ccccc3)[C@H](c3ccccc3)OC(=O)[C@H]1[C@@H]2C(=O)N1CCc2cc(OC)c(OC)cc2C1, which z-score is on record?
**A.** -1.04

**Q.** For O=C1C=CC(=O)[C@@H]2CC(COc3ccccc3)=C3[C@@H](CCc4ccccc4)OB(O)C[C@@H]3[C@H]12, which z-score is on record?
**A.** -3.77

**Q.** With [N-]=[N+]=NCc1ccccc1[C@@H]1OC(c2ccc(OCCCO)cc2)=N[C@]1(Cc1ccccc1N=[N+]=[N-])C(=O)NCc1ccccc1 as the molecule, how does the z-score read?
**A.** 1.47

**Q.** With NCCCCCCNC(=O)[C@H]1C[C@H]2C(=O)NCC(=O)N2[C@H]1c1cccc(OCCO)c1 as the molecule, how does the z-score read?
**A.** 2.48

**Q.** Which z-score does the source give for CCCCCN1CC=CC23O[C@@H]4/C=C\CCC(C)OC(=O)C4[C@H]2C(=O)N(CCCCCO)[C@@H]3C1=O (stereo partly specified) here?
**A.** -0.356

**Q.** For O=C(NCc1ccccc1)[C@]1(CCS(=O)(=O)c2ccccc2)N=C(c2ccc(OCCCO)cc2)O[C@@H]1c1ccccc1, which z-score is on record?
**A.** 1.24

**Q.** With C=CC(=C)C1=CCO[C@@H]1[C@H]1CCCN1S(=O)(=O)c1ccccc1[N+](=O)[O-] as the molecule, how does the z-score read?
**A.** 0.248

**Q.** With COc1ccc(C(=O)Nc2cccc(CN3C(=O)[C@@]4(O[C@@H](CCn5cc(CCO)nn5)[C@H]([Si](C)(C)c5ccc(OC)cc5)[C@H]4C)c4ccccc43)c2)cc1 as the molecule, how does the z-score read?
**A.** 0.254

**Q.** With CCCC[C@H]1OB(O)C[C@H]2C1=C(C)C[C@H]1C(=O)N(Cc3ccccc3)C(=O)[C@H]12 as the molecule, how does the z-score read?
**A.** -0.432

**Q.** With COc1ccc(NN2C(C(O)c3ccc(OC)c(OCc4ccccc4)c3)C=CC3C(=O)N(C4CCCCC4)C(=O)C32)cc1 (stereo unspecified) as the molecule, how does the z-score read?
**A.** 0.348

**Q.** For COCC(=C=CC[C@H](O)c1ccc(OCCO)cc1)C[C@H](O)c1cc(Cl)cc(Cl)c1O, which z-score is on record?
**A.** -0.0342

**Q.** For O=C/C=C/c1ccc2c(c1)OCO2, which z-score is on record?
**A.** 1.4

**Q.** Which z-score does the source give for Cc1ccc(S[C@]2(C(=O)NCC(C)C)CC(=O)N(Cc3ccccc3Cl)[C@@H]2c2ccc(CO)cc2)cc1 here?
**A.** -0.595

**Q.** For CN(C)C(=O)[C@]1(CCC(=O)OC(C)(C)C)N=C(c2ccc(OCCCO)cc2)O[C@@H]1c1ccccc1N=[N+]=[N-], which z-score is on record?
**A.** 2.25

**Q.** With [N-]=[N+]=NCc1ccccc1C[C@]1(C(=O)NCCN2CCOCC2)N=C(c2ccc(OCCCO)cc2)O[C@H]1c1ccccc1N=[N+]=[N-] as the molecule, how does the z-score read?
**A.** 0.815

**Q.** With O=C1O[C@H](c2ccccc2)[C@H](c2ccccc2)N2[C@H]1[C@@H](C(=O)Nc1nc3ccccc3s1)[C@]1(C(=O)Nc3ccccc31)[C@H]2c1ccc(O)cc1 as the molecule, how does the z-score read?
**A.** -3.78
